{"source": "PubChem BioAssay (NCI)", "note": "This is part of a sample that, as a whole, favours compounds with a hit. Of some 83,000 tested, about 20% had one in any assay.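 Each cell line was grown in a 96-well plate and treated with one concentration of compound for 48 hours. Values below 10 were considered active.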 Values without a mark were called inactive. Activity calls are given as the source filed them.", "data": [{"tested_on": "HL-60(TB) leukemia", "test": "NCI-60 one-dose screen, 48 h (100 = growth as untreated, 0 = no growth, -100 = all killed)", "settings": "10 µM unless noted", "values": [{"smiles": "COc1cc(OC)cc(-c2cc(-c3c[nH]c4ccccc34)nc(-c3c[nH]c4ccccc34)c2C#N)c1", "growth": "102%"}, {"smiles": "COc1ccc(-c2cc(-c3ccc(Cl)cc3)nc3nc(N)nn23)cc1", "growth": "72.2%"}, {"smiles": "COc1cc(/C=C/C(=O)c2ccc(C)cc2)ccc1Oc1nc(NCCO)nc(N2CCOCC2)n1", "growth": "-26.7% (active)"}, {"smiles": "CC(=O)C1=C(C)NC(NN)=NC1c1cccc(Cl)c1", "note": "(stereo unspecified)", "growth": "115%"}, {"smiles": "COc1ccc(Cn2cc3c(c2-c2cc(OC)c(OC)c(OC)c2)CCCc2cnoc2-3)cc1", "growth": "-5.47% (active)"}, {"smiles": "O=C(NCCN1CCCC1)c1ccc(-c2nc3ccc4[nH]ncc4c3c3c2CCCC3)cc1", "growth": "-49.8% (active)"}, {"smiles": "Cc1ccc2c(c1)C(=O)/C(=C/c1cccc(F)c1)S2", "growth": "98.9%"}, {"smiles": "O=c1[nH]c(Sc2sc3ccc(Cl)cc3c2CBr)nc(=S)[nH]1", "growth": "21.7%"}, {"smiles": "Cc1ccc(CSc2nc(-c3ccc(Cl)cc3)c(C#N)c(N3CCOCC3)n2)cc1", "growth": "98.2%"}, {"smiles": "Cc1ccc(-c2cc3nc(C(Cl)Cl)nc(-c4ccccc4)n3n2)cc1", "growth": "55.1%"}, {"smiles": "O=C1Nc2ccccc2/C1=C/c1ccc(CO)n1-c1ccc(Cl)cc1", "growth": "15.8%"}, {"smiles": "O=C(COc1ccc(C2SCC(=O)N2c2ccccc2)cc1)c1ccccc1", "note": "(stereo unspecified)", "growth": "96.2%"}, {"smiles": "CCCCc1nc2c(N)nc3ccccc3c2n1Cc1ccc(OC)cc1", "growth": "31%"}, {"smiles": "Clc1ccc2c(N/N=C/c3c[nH]c4ccccc34)ccnc2c1", "growth": "-34.7% (active)"}, {"smiles": "COc1c(N2CC3CCCNC3C2)c(F)cc2c(=O)c(C(=O)N/N=C/c3ccccc3)cn(C3CC3)c12", "note": "(stereo unspecified)", "growth": "73.6%"}, {"smiles": "C[C@@H]1C[C@H]2C(=O)OCC(NC(=O)[C@H](Cc3cc(F)cc(F)c3)NC(=O)Nc3ccc(Cl)cc3F)C(=O)N3CCC[C@H]3C(=O)N3CCCC[C@H]3C(=O)N[C@@H](C)C(=O)N2C1", "note": "(stereo partly specified)", "growth": "6.2% (active)"}, {"smiles": "CC1=C(C)C(=O)C(Nc2ccc(C)cc2)=C(Br)C1=O", "growth": "68.6%"}, {"smiles": "Cc1ccc(C(=O)Nc2cccc(C(F)(F)F)c2)cc1Nc1nc(-c2cnccn2)nc2c1cnn2C", "growth": "22%"}, {"smiles": "C/C(=N/Nc1nc(N/N=C(/C)c2ccc([N+](=O)[O-])cc2)nc(N2CCOCC2)n1)c1ccc([N+](=O)[O-])cc1", "growth": "92.6%"}, {"smiles": "CC(=O)c1cc(C(=O)N2c3ccccc3Sc3ccccc32)n2c1ccc1ccccc12", "growth": "14%"}, {"smiles": "COc1ccc(Cn2cc3c(c2-c2ccccc2)CCCc2cnoc2-3)cc1", "growth": "6.55% (active)"}, {"smiles": "COc1cccc(-c2nn(-c3ccccc3)cc2-c2ccnc(N3CCN(C(=O)Nc4ccc(F)cc4)CC3)c2)c1", "growth": "11.2%"}, {"smiles": "C=C1C(=O)O[C@@H]2C[C@@H](C)[C@H](OC)CC(=O)[C@](C)(OC(C)=O)C[C@H](OC(=O)/C(C)=C\\C)[C@@H]12", "growth": "69.3%"}, {"smiles": "CCOC(=O)C1=C(C)NC(C)=C(C(=O)OCc2ccccc2)C1c1cccc(C#N)c1", "note": "(stereo unspecified)", "growth": "16.1%"}, {"smiles": "C=CCn1c(SCC(=O)Nc2ccc(C(=O)/C=C/c3ccc(C)cc3)cc2)nnc1-c1c[nH]c2ccccc12", "growth": "98.4%"}, {"smiles": "CCN(CC)c1ccc2c(c1)Oc1nc(N)c(C#N)c(N)c1C2Sc1ccc(F)cc1", "note": "(stereo unspecified)", "growth": "-18.4% (active)"}, {"smiles": "COCCNc1ccc2ncc(C#Cc3cncc(C(=O)Nc4ccc(CN5CCN(C)CC5)c(C(F)(F)F)c4)c3)n2n1", "growth": "0.694% (active)"}, {"smiles": "O=C(CSc1nnc(-c2ccc3nc(-c4ccccc4)[nH]c3c2)o1)Nc1ccc(C(=O)/C=C/c2ccccc2)cc1", "growth": "109%"}, {"smiles": "CC1=C(C)C(=O)C(Nc2ccccc2)=C(Cl)C1=O", "growth": "45.6%"}, {"smiles": "N#Cc1nc(-c2ccccc2)oc1N1CCC(C2(C(F)(F)F)N=N2)CC1", "growth": "95.4%"}, {"smiles": "CNC(=O)c1cc(-n2ccc3cc(NC(=O)Nc4ccc(N5CCOCC5)c(C(F)(F)F)c4)ccc32)ccn1", "growth": "-37.1% (active)"}, {"smiles": "C#Cc1ccc(C(=O)NCc2ccc(/C=C/C(=O)c3nccn3C)cc2)cc1", "growth": "0.695% (active)"}, {"smiles": "Cc1nc(-c2cc3ccccc3oc2=O)ccc1C(=O)/C=C/c1ccc(Cl)c(Cl)c1", "growth": "97.9%"}, {"smiles": "COc1ccc(Cn2cc3c(c2-c2cc(OC)c(OC)c(OC)c2)CCCc2cnoc2-3)cc1N", "growth": "-9.82% (active)"}, {"smiles": "CC(O)c1cc2ccccc2c(=O)o1", "note": "(stereo unspecified)", "growth": "102%"}, {"smiles": "CCOC(=O)c1nn(-c2ccc(C)cc2)c(=O)c2c(N)c(C#N)c(-c3ccc(OC)cc3)cc12", "growth": "125%"}]}]}
